We go through four compounds from PubChem BioAssay (NCATS).

Records with an inconclusive call do not appear. Active and inactive are the calls of the source. Calls come from the whole dose curve.

A short description of assay [1]: Primary qHTS for inhibitors of SARS-S pseudo-typed particle cell entry (AID 1479145). For activity change, negative = inhibition: % is set by controls: 0 for no effect and ±100 for the full control effect. Note: nearly all actives have a fitted effect of over 45% in size. Note: potency is the fitted concentration of half-maximal effect. The conditions noted are these: outcome: dose series up to 57.1 µM unless noted. (Quantitative high-throughput screening tests each substance at several concentrations.)
Assay [2] can be described thus: Primary qHTS for Huh7 cytotoxicity: counterscreen for inhibitors of MERS-S pseudotyped particle cell entry (AID 1479147). Particulars: outcome: dose series up to 57.1 µM unless noted.
Assay [3] in a line: Primary qHTS for Vero E6 cytotoxicity: counterscreen for inhibitors of SARS-S pseudo-typed particle cell entry (AID 1479150). The conditions noted are these: outcome: dose series up to 57.1 µM unless noted.
Assay [4] can be described thus: Cytotoxicity counterscreen for inhibitors of SARS-CoV-2 cell entry (AID 1645845). Note: % is set by controls: 0 for no effect and ±100 for the full control effect; nearly all actives have a fitted effect of over 50% in size. The conditions noted are these: outcome: dose series up to 57.1 µM unless noted. The method, boiled down:
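48 h compound treatment (after 1 h preincubation), HEK293-ACE2 cells, 37 C/5% CO2; ATP luminescence endpoint; normalized to cell wells and media blanks.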
(In general: The purpose of a counterscreen is to sort out artefacts and off-target activity.)

Assay [5] can be described thus: Primary qHTS to identify inhibitors of SARS-CoV-2 cell entry (AID 1645846). Note: nearly all actives have a fitted effect of over 45% in size. The conditions noted are these: SARS-CoV-2 pseudovirus cell entry assay, luminescence; activity change, negative = inhibition: at 57.1 µM (top of the series) unless noted. Put shortly: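 Entry measured by luciferase signal 48 h after adding SARS-CoV-2-S pseudotyped MLV particles to HEK293-ACE2 cells preincubated 1 h with compounds. Normalisation: bald particles and spike particles.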

Assay [6] in a line: Confirmatory qHTS to identify inhibitors of SARS-CoV-2 cell entry (AID 1645844). Note: potency is the fitted concentration of half-maximal effect; nearly all actives have a fitted effect of over 45% in size. Put shortly: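 Luminescence from a luciferase reporter, read 48 hr after pseudotyped-particle addition, gives entry signal, normalised to spike-bearing PP wells and bald PP lacking fusion protein wells. Cells are Expi293F stably expressing human ACE2, compound-pretreated 1 hr.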
Assay [7] can be described thus: VSVG counterscreen qHTS to identify inhibitors of SARS-CoV-2 cell entry (AID 1645847). Note: potency is the fitted concentration of half-maximal effect; nearly all actives have a fitted effect of over 65% in size. Put shortly: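 Luminescence read after 48 h infection at 37 C with VSV-G-pseudotyped MLV particles, following 1 h compound exposure of Expi293F cells stably expressing human ACE2; scaled between bald particle and VSV-G particle wells.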
The nature of assay [8]: Primary qHTS for inhibitors of MERS-S pseudo-typed particle cell entry (AID 1479149). Note: % is set by controls: 0 for no effect and ±100 for the full control effect; nearly all actives have a fitted effect of over 60% in size. The conditions noted are these: outcome: dose series up to 57.1 µM unless noted.

Take `CC[C@H]1OC(=O)[C@H](C)[C@@H](O[C@H]2C[C@@](C)(OC)[C@@H](O)[C@H](C)O2)[C@H](C)[C@@H](O[C@@H]2O[C@H](C)C[C@H](N(C)C)[C@H]2O)[C@](C)(OC)C[C@@H](C)C(=O)[C@H](C)[C@@H](O)[C@]1(C)O`: the Potency result in assay [1], in assay [2], in assay [3] and in assay [4] was “inactive” each time. For the same compound, the activity change, negative = inhibition in assay [5] is -13%.
Turning to `C=C[C@]1(C)C[C@@H](OC(=O)CSCCN(CC)CC)[C@]2(C)[C@H](C)CC[C@]3(CCC(=O)[C@H]32)[C@@H](C)[C@@H]1O`, the Potency in assay [1] is 20 µM (active); in assay [6], 3.04 µM (active); in assay [7], 15.2 µM (active). For the same compound, the Potency entry in assay [2], in assay [3] and in assay [4] was “inactive” throughout.
Regarding `CCN(CC)CCOC(=O)c1ccc(N)cc1Cl`, the Potency result in assay [1], in assay [2], in assay [3] and in assay [4] was “inactive” throughout.
As for `CC[C@@]1(O)C(=O)OCc2c1cc1n(c2=O)Cc2cc3c([N+](=O)[O-])cccc3nc2-1`, the Potency entry in assay [1] and in assay [8] was “inactive” each time. For the same compound, the Potency is 0.0175 µM (active) in assay [6] and 0.0221 µM (active) in assay [7]. In addition, the activity change, negative = inhibition in assay [5] is -97% [at 114 µM].
